# An excerpt weighted towards active compounds, which were near 5.5% of everything screened.
# Six1-Eya2 blk: inhibitors of human Six1/Eya2 interaction; AlphaScreen GST-Six1/His-Eya2 binding, biochemical; active compounds read low; activity change, % (test concentration not listed); 360,000 tested, 0.56% active; AID 651725; in the data active means activity change below about -65%; inconclusive means mostly about -30% to -63%; further: on the % scale 0 is the no-effect control and ±100 the full control effect
#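 Six1/Eya2 binding was read as AlphaScreen signal after compounds were pinned into GST-Six1 plus His-tagged Eya2 (5X stock 250/500 nM) in pH 8.0 Tris/NaCl/TCEP buffer, beads added, then incubated 1 h, 37 C, dark.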
# CBFb-RUNX1 inh: blocks binding between human CBF-beta and RUNX1; AlphaScreen CBFb-His/RUNX1-biotin binding, biochemical; Potency, µM (series often up to 59.8 µM), inactives show at the top dose activity, negative = inhibition, most hits filed as inhibitors; 230,000 tested, under 10 active; AID 1477; further: % of control where 0% means no effect
# Target sequence (Q01196 whole entry, looked up): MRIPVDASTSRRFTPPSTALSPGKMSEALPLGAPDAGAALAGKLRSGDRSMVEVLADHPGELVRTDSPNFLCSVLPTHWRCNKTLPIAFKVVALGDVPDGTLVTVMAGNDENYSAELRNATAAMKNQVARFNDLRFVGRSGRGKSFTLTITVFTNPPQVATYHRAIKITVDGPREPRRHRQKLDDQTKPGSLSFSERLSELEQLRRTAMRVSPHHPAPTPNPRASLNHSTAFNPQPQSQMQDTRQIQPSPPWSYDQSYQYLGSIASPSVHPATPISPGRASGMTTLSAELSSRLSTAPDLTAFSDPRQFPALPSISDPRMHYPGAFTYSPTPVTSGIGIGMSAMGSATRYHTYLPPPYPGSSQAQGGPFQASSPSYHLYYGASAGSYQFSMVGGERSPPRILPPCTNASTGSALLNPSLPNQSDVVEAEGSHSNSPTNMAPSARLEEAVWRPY
# Target sequence (Q13951 whole entry, looked up): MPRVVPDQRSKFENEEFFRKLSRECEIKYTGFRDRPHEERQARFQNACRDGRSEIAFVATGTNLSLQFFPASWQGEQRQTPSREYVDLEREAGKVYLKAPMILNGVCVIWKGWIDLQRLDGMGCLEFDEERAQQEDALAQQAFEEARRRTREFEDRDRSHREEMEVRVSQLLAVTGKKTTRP
#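 AlphaScreen proximity signal reports loss of binding between His-tagged CBF-beta and biotin-labelled RUNX1, each at 30 nM. Proteins are pre-associated for 20 minutes, compounds added for 15 minutes, then beads for 90 minutes, all at ambient temperature.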
# RORg inh: inhibitors of mouse ROR gamma transcriptional activity; Potency, µM (top dose mostly 53.6 µM), inactives show at the highest dose activity change, negative = inhibition, actives largely listed as inhibitors; Drosophila S2 Gal4-RORgamma UAS-luciferase reporter, 20 h; P51450; 310,000 tested, 5.4% active; further: potency means the concentration at half of the fitted maximal effect; on the % scale 0 is the no-effect control and ±100 the full control effect; nearly all actives have a fitted effect of over 60% in size
#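 Drosophila S2 cells stably expressing Gal4-DBD/mouse RORγ fusion under metallothionein promoter plus UAS-luciferase; compound 1 h, then 700 uM CuSO4 induction for 20 h at ambient temperature; inhibition read as reduced luminescence.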
# MBNL1 CUG block: blocks human MBNL1 binding to CUG repeat RNA | Q9NR56 | 280,000 tested, 0.036% active | Potency, µM (highest dose often 57.5 µM), inactives show at the top dose activity change, negative = inhibition, most hits filed as inhibitors | TR-FRET MBNL1-His/biotin-(CUG)12 binding, 665/545 ratio; active means well fitted inhibition curve with a large enough effect in the signal ratio, with a control signal flat, not every such curve was filed as active; inconclusive means small, poorly fitted or top-dose-only effect, or effect the other way, or a change in a side signal; inactive means no such curve, though single readings can be large or run the other way; the % refers to the signal ratio; further: potency means the concentration at half of the fitted maximal effect; on the % scale 0 is the no-effect control and ±100 the full control effect
#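 TR-FRET between His-tagged MBNL1 and biotin-(CUG)12 RNA, detected with Tb anti-His antibody (0.055 ng/ul) and streptavidin-XL665 (5 nM), 60 min at room temperature. Compounds titrated 92 nM to 58 uM; 665/545 nm ratio normalized to buffer and complex controls.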
# Gal4-VP16 FLuc: counter-screen for ROR gamma inhibitors: Gal4-VP16 reporter; 310,000 tested, 3.5% active; Potency, µM (series often up to 53.6 µM), for inactives: at the top dose activity, negative = inhibition, most hits filed as inhibitors; Drosophila S2 Gal4-VP16 UAS-luciferase, luminescence, 20 h; AID 2546;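 further: Gal4-VP16 expression switched on by copper sulfate through the metallothionein promoter; potency means the concentration at half of the fitted maximal effect; on the % scale 0 is the no-effect control and ±100 the full control effect; nearly all actives have a fitted effect of over 50% in size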
# CtBP-E1A blk: CtBP/E1A binding inhibition; 340,000 tested, 0.49% active; activity change, % (no concentration beside the values); AlphaScreen GST-E1A/His-CtBP binding, 1536-well; active compounds read low; in the data active means activity change below about -65%; inconclusive means mostly about -30% to -63%; further: on the % scale 0 is the no-effect control and ±100 the full control effect
#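 Homogeneous bead-based format: GST-tagged E1A captured on glutathione donor beads, His-tagged CtBP on nickel acceptor beads; compounds precede bead addition by 2 h at 37 °C.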
# Starred values were filed as active, the others as inactive; ? = inconclusive; / = no result shown; [ ] = dose if it differs, or a comment. Unless noted, the call rests on the fitted dose curve; in most records, active means well fitted curve in the direction sought with a large enough effect; inconclusive means small, poorly fitted or top-dose-only effect, or another doubt; inactive means no such curve, though single readings can be large; an effect the other way counts as inactive or inconclusive.
SMILES,Six1-Eya2 blk,CBFb-RUNX1 inh,RORg inh,MBNL1 CUG block,Gal4-VP16 FLuc,CtBP-E1A blk
CCNC(=S)N/N=C/c1cc(C)ccc1C,1,-11%,1.8µM*,7%,2.5µM*,1
CC1(C(=O)NCc2ccc(F)cc2)Oc2ccccc2NC1=O (configuration not stated),2,?,-57%,/,0.32µM*,-2
N#CCN1C(=S)N=C(Nc2cccc(Cl)c2)C12CCCCC2,8,-13%,2.8µM*,-7%,?,-1
CN(CCC1CCOCC1)C(=O)C1CCC(=O)N(CCc2ccccc2)C1 (configuration not stated),7,/,4%,0%,-3%,2
CCn1c(CCCc2ccc(OC)c(C)c2)n[nH]c1=S,2,-3%,2.2µM*,-8%,?,0
S=C(NCCc1ccc(Cl)cc1)NC1CCCCC1,-1,/,3.5µM*,-8%,5µM*,4
O=C(N/N=C/c1cc(Cl)cc(Cl)c1O)c1ccncc1,-92*,/,3.2µM*,/,?,/
O=C(/C=C/c1ccc(S(=O)(=O)N2CCOCC2)cc1)Nc1cc(F)ccc1F,-5,/,/,/,/,-5
COCCN=C1NN=C(c2ccc(NC(C)=O)cc2)CS1,0,-7%,?,24%,3%,-11
O=C1CCC[C@@H]2C[C@@]3(C[C@@H]4CCN1[C@H]24)Nc1cc(Cl)c(Cl)cc1NC3=NCc1ccccc1,-18,/,/,/,/,0
CCSc1nnc([C@H](Cc2ccccc2)NC(=O)OC(C)(C)C)o1,8,4%,12%,3%,16%,2
S=C(NCc1ccc(Cl)cc1)NCc1ccco1,-7,/,7.1µM*,7%,10µM*,-5
COCC(=O)Nc1nnc(SCC(=O)N2C(C)CCCC2C)s1 (configuration not stated),1,/,-15%,0%,9%,21
Oc1c(C(c2ccccn2)N2CCC(Cc3ccccc3)CC2)cc(Cl)c2cccnc12 (configuration not stated),-88*,/,?,9%,?,-68*
CCc1ccc(-n2c(C)n[nH]c2=S)cc1,-8,12%,10µM*,7%,?,-18
O=C(c1ccco1)N1CCN(c2ncnc3c(-c4ccc(Cl)cc4)nsc23)CC1,4,/,4%,25%,-7%,4
CC1=NN(c2nc(-c3ccccc3)cs2)C(=O)C1,-25,-9%,-33%,0%,-24%,-4
CCc1cccc(C)c1NC(=O)CN1C(=O)NC(C)(CCC(C)C)C1=O (configuration not stated),9,/,/,/,/,2
Clc1ccc(/C=C/c2nc3ccccc3[nH]2)c(Cl)c1,21,27%,?,20%,7.1µM*,24
Cc1[nH]n(-c2ccccc2)c(=O)c1N=Nc1cccc([N+](=O)[O-])c1,-6,/,-34%,4%,25%,0
Cc1ccc(-n2c(=O)c3c4c(sc3n3c(=S)[nH]nc23)CCC4)cc1,5,-2%,11µM*,/,-3%,/
S=C1NCN(Cc2ccco2)CN1c1ccccc1,1,3%,?,/,-5%,-1
N#C/C(=C\c1cn(Cc2ccc(F)cc2)c2ccccc12)C(=O)NCc1ccco1,2,-4%,?,0%,11µM*,-5
Cc1ccc(-n2c(C)cc(C(=O)COC(=O)c3ccc[nH]c3=O)c2C)cc1C,1,0%,-38%,-8%,0.02µM*,3

# Screens deposited in PubChem by National Center for Advancing Translational Sciences (NCATS).
